As a reminder, the inhibition is the change of the read-out against control, counted positive when it falls.

These results are taken from PubChem BioAssay.

Test [1] can be described thus: rapamycin-like changes in RPL19A-GFP expression – cell-based, S. cerevisiae, multiplex flow cytometry, primary screen (AID 1862; in the data active = percent of DMSO control GFP below about 86%;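 also: lower values mimic rapamycin by blocking the RPL19A rise seen in DMSO cells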). The conditions noted are these: S. cerevisiae RPL19A-GFP strain, flow cytometry fluorescence, 3 h; at 10 µM; stronger effect = lower value. A general note: In flow cytometry, cells or beads pass a laser one at a time.
Test [2] can be described thus: TOR pathway GLN3 branch reporter MEP2-GFP changes – S. cerevisiae, multiplex flow cytometry, primary screen (AID 1867;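 active = GFP response, as percent of the DMSO control, above the screen-wide mean plus 3 SD, about 139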;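 also: median GFP channel fluorescence of barcode-gated MEP2-GFP cells measured by flow cytometry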). To be noted: S. cerevisiae MEP2-GFP strain, 3 h, at 10 µM, stronger effect = higher value, 100% means same as DMSO wells.
Test [3] in a line: TOR pathway RTG branch CIT2 reporter changes – S. cerevisiae, GFP fusion, multiplex flow cytometry, primary screen (AID 1870;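 active = percent response above a set limit, the screen-wide mean plus 3 SD, cut at about 130% in these data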;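 also: barcoded CIT2-GFP strain pooled with four other GFP strains with rapamycin as positive control; median GFP fluorescence per well over plate mean of DMSO wells so 100% = DMSO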). The conditions noted are these: S. cerevisiae CIT2-GFP expression, 3 h, at 10 µM, stronger effect = higher value.
Test [4] in a line: TOR pathway LAP4-GFP level changes – S. cerevisiae, multiplex flow cytometry, primary screen (AID 1873). To be noted: S. cerevisiae LAP4-GFP expression, 3 h, at 10 µM, stronger effect = higher value.
Test [5] in a line: yeast AGP1-GFP level changes, GLN3 branch – cell-based, multiplex flow cytometry, S. cerevisiae, primary screen (AID 1887;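 active = GFP signal above the screen-wide mean plus 3 SD, that is over about 124.5% of the solvent control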;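 also: AGP1-GFP fusion strain of S. cerevisiae within a five-strain barcoded multiplex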). To be noted: 3 h, at 10 µM, stronger effect = higher value.
Test [6] can be described thus: reduced mouse 2C T cell binding to pMHC/ICAM-1 vesicles – MLPCN validation set, flow cytometry, LFA-1/ICAM-1 modulator project, pilot screen (AID 2523;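 active = response below a set limit, under 55% cells CD8-positive and vesicle-bound, and CD8 cells' 90th-percentile brightness under 279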;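 as to vesicle binding response: mean PE anti-B7-1 fluorescence of CD8+ cells relative to row control; 100% = QL9-loaded vesicles with DMSO vehicle in the same plate row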). The conditions noted are these: 2C mouse CD8+ T cells, at 7 µM, stronger effect = lower value; double positive events: measured here: CD8+/vesicle+ event percentage.
Test [7] addresses Integrin beta-1 (Homo sapiens) + Integrin alpha-4 (Homo sapiens) (UniProt P13612+P05556). The experiment in a line: alpha4beta1 integrin LIBS antibody binding reduction – U937 cells, HUTS-21 mAb, flow cytometry, validation set, VLA-4 allosteric modulator project, pilot screen (AID 2674;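 active = inhibition above 50%, about 3 SD of the validation set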;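 also: antibody binding induced by the VLA-4 ligand LDV present at three times its Kd; 0% = LDV ligand with antibody and no compound and 100% = antibody without LDV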). The conditions noted are these: HUTS-21 LIBS mAb binding, at 6.7 µM, stronger effect = higher value, binding induced by LDV ligand.

A short description of test [8]: calorie-restriction mimetic ROS inhibitors, yeast – validation compound set, pilot screen (AID 2706;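 active = superoxide response below 65% of plate, a cut near 3 SD across the whole screen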;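 also: yeast exposed to compound for one week at 30 degrees C before staining; 100% = mean of all compound wells on the same plate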). To be noted: S. cerevisiae aging, superoxide DHE fluorescence; at 10 µM; stronger effect = lower value.
Test [9] deals with Beta-adrenergic receptor kinase 1 (Homo sapiens) (UniProt P25098). The experiment in a line: GRK2 binders displacing RNA aptamer, biochemical, validation, human GRK2, bead flow cytometry (AID 488806;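 active = aptamer binding inhibition above 30%, about 3 SD of noise from non-fluorescent compounds; inactive = inhibition at or below 30%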). To be noted: bead-bound GRK2, FAM-aptamer displacement, at 10 µM, stronger effect = higher value.
Beta-adrenergic receptor kinase 1 (Homo sapiens), sequence (P25098 whole entry, looked up): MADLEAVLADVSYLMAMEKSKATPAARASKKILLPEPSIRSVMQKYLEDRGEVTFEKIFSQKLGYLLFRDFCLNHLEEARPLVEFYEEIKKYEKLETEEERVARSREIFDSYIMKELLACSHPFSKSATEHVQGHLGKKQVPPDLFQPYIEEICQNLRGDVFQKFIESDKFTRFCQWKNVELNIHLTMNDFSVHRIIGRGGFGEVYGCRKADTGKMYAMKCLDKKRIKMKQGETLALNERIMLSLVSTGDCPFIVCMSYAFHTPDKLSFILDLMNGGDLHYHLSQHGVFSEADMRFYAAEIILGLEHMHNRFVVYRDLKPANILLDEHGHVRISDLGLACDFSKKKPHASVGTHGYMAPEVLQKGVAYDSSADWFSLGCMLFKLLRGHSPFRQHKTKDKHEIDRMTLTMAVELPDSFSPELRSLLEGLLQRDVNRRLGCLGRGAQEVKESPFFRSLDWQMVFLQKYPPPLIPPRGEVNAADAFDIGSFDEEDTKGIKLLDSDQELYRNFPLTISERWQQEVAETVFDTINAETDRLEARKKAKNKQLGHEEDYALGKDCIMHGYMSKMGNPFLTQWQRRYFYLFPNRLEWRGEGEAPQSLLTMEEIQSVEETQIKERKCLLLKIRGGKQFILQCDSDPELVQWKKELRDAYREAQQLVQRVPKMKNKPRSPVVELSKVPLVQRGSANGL
In test [10] the target is Beta-2 adrenergic receptor (Homo sapiens) (UniProt P07550). The experiment in a line: agonist-induced loss of surface beta2AR – cell-based, FAP fluorogen, flow cytometry, validation set, pilot screen (AID 504459;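 active = percent response above 42, roughly 3 SD of non-fluorescent test compounds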;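 also: agonist-driven loss of surface beta2AR via internalization measured by FAP dye flow cytometry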). To be noted: Am2.2-beta2AR cells, at 10 µM, stronger effect = higher value.
Beta-2 adrenergic receptor (Homo sapiens), sequence (P07550 whole entry, looked up): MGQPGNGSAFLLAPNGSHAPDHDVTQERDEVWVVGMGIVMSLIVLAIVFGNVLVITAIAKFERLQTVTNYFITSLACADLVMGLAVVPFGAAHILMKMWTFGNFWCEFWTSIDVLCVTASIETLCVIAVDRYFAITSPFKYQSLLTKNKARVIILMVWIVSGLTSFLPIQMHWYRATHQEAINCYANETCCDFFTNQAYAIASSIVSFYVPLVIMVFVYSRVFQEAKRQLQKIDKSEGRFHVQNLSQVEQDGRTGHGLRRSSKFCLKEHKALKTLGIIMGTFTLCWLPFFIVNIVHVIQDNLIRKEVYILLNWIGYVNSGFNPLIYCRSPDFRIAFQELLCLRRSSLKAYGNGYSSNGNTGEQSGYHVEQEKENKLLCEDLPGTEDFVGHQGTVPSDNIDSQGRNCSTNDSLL
Test [11] has as its target AP-2 complex subunit beta (Homo sapiens) (UniProt P63010). The experiment in a line: beta-arrestin/AP2 interaction blockers – biochemical, validation set, GST-AP2 beads, flow cytometry, pilot screen (AID 504541;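 active = inhibition above 54%, about 3 SD of non-fluorescent compounds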;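 also: AP2 carries R879A mutation and is captured from E. coli lysate; bead-bound FITC arrestin peptide fluorescence measuring arrestin peptide binding to AP2; 0% = DMSO wells and 100% = excess unlabeled arrestin peptide control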). The conditions noted are these: FITC arrestin peptide, at 10 µM, stronger effect = higher value, AP2 beta2 appendage fragment, R879A mutant.
A short description of test [12]: cytosolic pH regulators acting via V-ATPase – S. cerevisiae, pHLuorin, HTS validation (AID 504600; in the data active = response above about 15%;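 also: plate controls were DMSO for no effect and reference compound for full effect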). To be noted: V-ATPase proton transport, at 10 µM, stronger effect = higher value.
Test [13] relates to anti-desmoglein-3 scFv antibody binding to human DSG3. The experiment in a line: blockers of pathogenic pemphigus antibody–desmoglein-3 binding – biochemical, validation compound set, bead-based, flow cytometry, pilot screen (AID 588368;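 active = binding below the plate cutoff, the plate median minus 3 SD, with a reading above zero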;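 also: signal is the median channel fluorescence of bead-bound GFP antibody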). The conditions noted are these: Protein G beads, DSG3-Fc, scFv-GFP binding, at 10 µM, stronger effect = lower value.
Test [14] is described as follows: Nile Red efflux blockade in pump-expressing yeast – validation compound set, multiplex, phenotypic, pilot screen (AID 588506;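 active = efflux inhibition above 0.42, the validation set average plus 4 SD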;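 also: Nile Red retained in cells so higher fluorescence means more efflux inhibition; 0 = negative control wells and 1 = enniatin B 25 µM full block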). To be noted: S. cerevisiae pump-expressing triplex, Nile Red efflux flow cytometry; at 10 µM; stronger effect = higher value; the pumps come from Candida albicans.
Test [15] concerns the target ATP-binding cassette sub-family B member 6 (Homo sapiens) (UniProt Q9NP58). The experiment in a line: blockers of ABCB6-driven porphyrin uptake – K562-ABCB6 cells, flow cytometry, validation set, pilot screen (AID 588550;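 active = inhibition above the screen-wide mean plus 3 SD, about 51%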;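 also: 0% = DMSO wells and 100% = benzethonium chloride 70 µM positive control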). To be noted: K562-ABCB6 porphyrin accumulation, 1 h, at 10 µM, stronger effect = higher value.
The nature of test [16]: AML differentiation inducers, ER-HoxA9 marrow cells – cell-based, GFP/MAC1 double positive, flow cytometry, validation set, primary screen (AID 588685;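 active = differentiation response of at least 50%, scaled between solvent and reference control, from cells with both markers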;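 also: compound exposure lasts four days before antibody staining and flow analysis; 0% = DMSO wells and 100% = 5 µM fulvestrant positive control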). The conditions noted are these: stronger effect = higher value, normalized: vehicle 0, fulvestrant 100.

Records with an inconclusive call do not appear. The source made the active and inactive calls.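 The calls were made as follows, unless noted: active = GFP signal, as percent of the solvent control, above the screen mean plus 3 SD, about 149; inconclusive = no reading because the compound's own fluorescence upset strain identification; inactive = the rest.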

ATP-binding cassette sub-family B member 6 (Homo sapiens), sequence (Q9NP58 whole entry, looked up): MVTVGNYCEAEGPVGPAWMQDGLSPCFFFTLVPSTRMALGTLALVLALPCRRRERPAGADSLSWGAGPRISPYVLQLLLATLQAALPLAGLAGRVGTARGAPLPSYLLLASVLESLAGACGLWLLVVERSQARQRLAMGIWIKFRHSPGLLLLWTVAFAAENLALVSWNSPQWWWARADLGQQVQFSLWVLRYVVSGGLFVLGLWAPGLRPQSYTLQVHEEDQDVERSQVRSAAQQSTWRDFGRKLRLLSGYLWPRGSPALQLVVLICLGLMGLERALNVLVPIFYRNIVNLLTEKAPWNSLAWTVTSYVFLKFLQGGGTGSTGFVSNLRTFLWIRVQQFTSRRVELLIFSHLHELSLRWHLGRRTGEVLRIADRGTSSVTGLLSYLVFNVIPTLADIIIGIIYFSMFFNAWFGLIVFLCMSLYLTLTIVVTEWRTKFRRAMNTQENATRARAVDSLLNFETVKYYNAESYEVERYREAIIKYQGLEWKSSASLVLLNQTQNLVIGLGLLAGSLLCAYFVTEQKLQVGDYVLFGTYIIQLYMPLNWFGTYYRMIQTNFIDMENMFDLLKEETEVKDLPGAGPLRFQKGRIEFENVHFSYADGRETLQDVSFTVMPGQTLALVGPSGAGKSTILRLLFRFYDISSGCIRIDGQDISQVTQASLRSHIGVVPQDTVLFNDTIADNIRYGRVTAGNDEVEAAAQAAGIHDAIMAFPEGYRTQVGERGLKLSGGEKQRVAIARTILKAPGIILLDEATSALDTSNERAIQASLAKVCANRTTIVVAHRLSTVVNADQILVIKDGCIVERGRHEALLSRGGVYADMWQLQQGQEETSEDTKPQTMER
Integrin beta-1 (Homo sapiens) + Integrin alpha-4 (Homo sapiens), sequence (P05556 whole entry, looked up): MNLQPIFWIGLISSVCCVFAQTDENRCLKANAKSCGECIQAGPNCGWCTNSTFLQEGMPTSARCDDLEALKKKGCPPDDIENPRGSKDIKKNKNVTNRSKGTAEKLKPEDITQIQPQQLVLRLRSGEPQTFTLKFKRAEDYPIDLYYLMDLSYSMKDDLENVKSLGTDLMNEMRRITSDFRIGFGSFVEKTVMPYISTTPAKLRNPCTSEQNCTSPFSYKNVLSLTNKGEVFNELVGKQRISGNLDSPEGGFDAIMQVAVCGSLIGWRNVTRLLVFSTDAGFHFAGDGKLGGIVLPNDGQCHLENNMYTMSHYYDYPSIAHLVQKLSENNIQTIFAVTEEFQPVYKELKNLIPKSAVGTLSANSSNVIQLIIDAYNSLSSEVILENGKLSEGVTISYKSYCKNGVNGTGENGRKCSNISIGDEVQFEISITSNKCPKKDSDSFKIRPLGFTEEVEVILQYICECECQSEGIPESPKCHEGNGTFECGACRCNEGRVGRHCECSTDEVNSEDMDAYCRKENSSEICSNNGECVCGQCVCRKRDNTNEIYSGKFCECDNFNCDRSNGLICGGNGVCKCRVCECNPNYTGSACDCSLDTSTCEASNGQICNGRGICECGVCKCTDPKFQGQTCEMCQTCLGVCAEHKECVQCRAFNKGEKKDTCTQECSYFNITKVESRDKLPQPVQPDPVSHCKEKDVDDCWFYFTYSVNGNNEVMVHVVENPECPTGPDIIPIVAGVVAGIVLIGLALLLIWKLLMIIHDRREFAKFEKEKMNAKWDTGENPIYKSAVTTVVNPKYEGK
Integrin beta-1 (Homo sapiens) + Integrin alpha-4 (Homo sapiens), sequence (P13612 whole entry, looked up): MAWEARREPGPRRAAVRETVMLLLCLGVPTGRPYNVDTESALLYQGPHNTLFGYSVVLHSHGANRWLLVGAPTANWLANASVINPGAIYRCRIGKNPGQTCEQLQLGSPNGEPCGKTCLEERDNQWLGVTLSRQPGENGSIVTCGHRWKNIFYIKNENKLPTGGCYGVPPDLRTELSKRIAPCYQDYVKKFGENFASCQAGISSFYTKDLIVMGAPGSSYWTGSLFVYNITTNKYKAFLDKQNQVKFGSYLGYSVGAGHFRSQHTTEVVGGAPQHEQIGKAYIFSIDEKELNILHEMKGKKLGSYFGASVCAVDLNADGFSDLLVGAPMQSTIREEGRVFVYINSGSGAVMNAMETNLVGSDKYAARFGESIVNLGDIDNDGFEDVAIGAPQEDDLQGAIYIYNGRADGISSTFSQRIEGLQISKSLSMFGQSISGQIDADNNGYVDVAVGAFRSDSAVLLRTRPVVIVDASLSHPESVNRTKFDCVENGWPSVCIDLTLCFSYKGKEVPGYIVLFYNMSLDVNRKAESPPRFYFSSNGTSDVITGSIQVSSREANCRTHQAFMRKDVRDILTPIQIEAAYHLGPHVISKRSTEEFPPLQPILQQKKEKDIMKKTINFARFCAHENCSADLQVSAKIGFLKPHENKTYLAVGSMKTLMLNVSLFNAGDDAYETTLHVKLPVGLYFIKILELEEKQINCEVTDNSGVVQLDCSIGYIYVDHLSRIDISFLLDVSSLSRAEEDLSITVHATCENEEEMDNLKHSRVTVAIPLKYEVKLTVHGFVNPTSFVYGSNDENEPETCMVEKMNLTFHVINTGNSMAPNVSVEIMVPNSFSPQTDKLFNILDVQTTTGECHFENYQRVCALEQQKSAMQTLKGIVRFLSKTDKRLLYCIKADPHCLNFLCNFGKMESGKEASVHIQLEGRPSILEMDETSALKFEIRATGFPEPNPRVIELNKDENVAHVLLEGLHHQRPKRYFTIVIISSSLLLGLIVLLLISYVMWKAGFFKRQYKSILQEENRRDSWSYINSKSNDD
AP-2 complex subunit beta (Homo sapiens), sequence (P63010 whole entry, looked up, the tested form may be a part, one chain of several): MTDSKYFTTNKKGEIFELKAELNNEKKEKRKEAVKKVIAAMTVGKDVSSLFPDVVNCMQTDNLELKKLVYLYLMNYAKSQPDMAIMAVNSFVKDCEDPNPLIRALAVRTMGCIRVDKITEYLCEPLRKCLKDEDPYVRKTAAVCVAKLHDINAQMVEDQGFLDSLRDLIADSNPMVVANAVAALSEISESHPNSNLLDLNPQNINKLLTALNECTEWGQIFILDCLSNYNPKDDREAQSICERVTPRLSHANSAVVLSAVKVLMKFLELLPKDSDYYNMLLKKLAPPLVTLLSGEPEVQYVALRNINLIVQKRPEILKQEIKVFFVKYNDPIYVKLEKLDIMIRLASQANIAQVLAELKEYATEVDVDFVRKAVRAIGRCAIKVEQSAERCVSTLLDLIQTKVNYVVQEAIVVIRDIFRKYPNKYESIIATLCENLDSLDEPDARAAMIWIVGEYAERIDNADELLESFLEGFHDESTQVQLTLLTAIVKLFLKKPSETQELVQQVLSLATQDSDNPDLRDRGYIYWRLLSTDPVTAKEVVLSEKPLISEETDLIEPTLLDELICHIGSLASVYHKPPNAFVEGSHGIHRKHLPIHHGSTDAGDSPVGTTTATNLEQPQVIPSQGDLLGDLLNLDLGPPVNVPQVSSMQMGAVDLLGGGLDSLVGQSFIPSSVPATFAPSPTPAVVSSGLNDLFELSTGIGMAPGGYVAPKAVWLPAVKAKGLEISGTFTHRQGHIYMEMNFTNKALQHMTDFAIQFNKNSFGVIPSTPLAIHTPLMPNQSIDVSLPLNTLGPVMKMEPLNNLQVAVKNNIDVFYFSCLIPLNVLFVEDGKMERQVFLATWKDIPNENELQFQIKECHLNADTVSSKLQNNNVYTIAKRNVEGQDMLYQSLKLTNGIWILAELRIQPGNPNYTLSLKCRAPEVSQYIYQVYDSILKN

For `COc1ccc(C2OC(=O)Cc3cc(OC)c(OC)cc32)cc1` (stereo not given), in test [1], the percent of DMSO control GFP is 90.6% (inactive). Moreover, the GFP response vs DMSO in test [2] is 127% (inactive); in [4], 82.5% (inactive). Also, the percent response of DMSO control in [3] was 91.3% (inactive). In [5], the GFP response, % of DMSO was 88% (inactive). Also, in test [6], the double positive events is 63.4%. In test [6], the vesicle binding response was 177% (inactive). Moreover, the inhibition in test [7] was -6.15% (inactive); in [11] it was -4.51% (inactive); in test [15] it was 7% (inactive). In addition, the superoxide response (% of plate) in test [8] is 94.5% (inactive). For the same compound, the aptamer binding inhibition in [9] was 2% (inactive). In addition, the results for the response in test [10] and in [12] were -3.02% (inactive) and -1.1% (inactive), respectively. Besides, the binding (% of control) in test [13] was 103% (inactive). In addition, the efflux inhibition (fraction of control) in test [14] is -0.38 (inactive). The differentiation response in test [16] is 3.28% (inactive).
As to `CCn1cc(CN2N=C(C)CC2c2ccccc2)c(C)n1` (stereo not given), the percent of DMSO control GFP in test [1] is 95.6% (inactive). Also, the GFP response vs DMSO in test [2] is 120% (inactive); in [4], 116% (inactive). Besides, the percent response of DMSO control in [3] is 92.9% (inactive). Besides, the GFP response, % of DMSO in test [5] is 97.2% (inactive). In test [6], this compound gave a double positive events of 60.6%. Further, in test [6], the vesicle binding response is 87.5% (inactive). The inhibition in [7] was -7.25% (inactive); in [11], -1.16% (inactive); in [15], 3% (inactive). In addition, the superoxide response (% of plate) in test [8] was 106% (inactive). Also, the aptamer binding inhibition in test [9] was 3% (inactive). For the same compound, the response was 7.08% (inactive) in [10] and 1.03% (inactive) in [12]. Moreover, in [13], the binding (% of control) is 103% (inactive). The efflux inhibition (fraction of control) in test [14] is -0.28 (inactive). Besides, the differentiation response in test [16] is -29.6% (inactive).
`Cc1ccc(C(=O)O)cc1NC(=O)c1cccs1`: the percent of DMSO control GFP in test [1] was 100% (inactive). The results for the GFP response vs DMSO in test [2] and in test [4] were 107% (inactive) and 99.4% (inactive), respectively. Further, the percent response of DMSO control in test [3] was 99.3% (inactive). Moreover, the GFP response, % of DMSO in test [5] is 98.6% (inactive). Besides, in test [6], the double positive events was 64.1%. Further, the vesicle binding response in test [6] is 206% (inactive). Besides, the results for the inhibition in [7], in test [11] and in [15] were -17.5% (inactive), -1.98% (inactive) and 10% (inactive), respectively. In addition, in [8], the superoxide response (% of plate) is 109% (inactive). In addition, the aptamer binding inhibition in [9] was 8% (inactive). The values for the response in [10] and in [12] were 4.14% (inactive) and -0.65% (inactive), respectively. For the same compound, the binding (% of control) in [13] is 100% (inactive). Also, the efflux inhibition (fraction of control) in test [14] was 0.04 (inactive). Also, the differentiation response in [16] is 0.41% (inactive).
Turning to `COc1cc(CNCCc2c[nH]c3ccccc23)cc(Cl)c1OCC(N)=O`, the percent of DMSO control GFP in test [1] was 107% (inactive). Moreover, the GFP response vs DMSO in [2] was 97.4% (inactive); in test [4], 94% (inactive). For the same compound, the percent response of DMSO control in test [3] was 102% (inactive). The GFP response, % of DMSO in test [5] is 97.2% (inactive). The same compound had a double positive events in test [6] of 66.2%. Further, the vesicle binding response in test [6] is 340% (inactive). The inhibition in [7] was -7.25% (inactive); in [11], -2.94% (inactive); in test [15], 0% (inactive). Moreover, the superoxide response (% of plate) in test [8] was 102% (inactive). The aptamer binding inhibition in [9] is -6% (inactive). Moreover, the response was 14.8% (inactive) in [10] and 1.24% (inactive) in [12]. In addition, the binding (% of control) in test [13] was 99.9% (inactive). In [14], the efflux inhibition (fraction of control) was 0.3 (inactive). In addition, the differentiation response in [16] is -10.4% (inactive).
On to `C(=C\c1ccc2ccccc2n1)/c1ccccc1`, for which the percent of DMSO control GFP in test [1] is 102% (inactive). Besides, the values for the GFP response vs DMSO in test [2] and in test [4] were 96.3% (inactive) and 97.4% (inactive), respectively. For the same compound, the percent response of DMSO control in test [3] is 98.6% (inactive). The GFP response, % of DMSO in test [5] is 93.2% (inactive). In test [6], this compound yielded a double positive events of 63.3%. The vesicle binding response in test [6] is 306% (inactive). Besides, the inhibition was -27.7% (inactive) in test [7], -3.54% (inactive) in test [11] and 114% (active) in test [15]. Further, the superoxide response (% of plate) in test [8] was 94.9% (inactive). Also, the aptamer binding inhibition in test [9] was 3% (inactive). For the same compound, the response is 5.82% (inactive) in test [10] and 0.75% (inactive) in [12]. Moreover, in test [13], the binding (% of control) is 105% (inactive). In addition, the efflux inhibition (fraction of control) in [14] was -0.31 (inactive). Also, the differentiation response in test [16] is -8.8% (inactive).
